Drawing on the supplement of paper PMC13094657, this text covers cell viability for 16 compounds.

± gives the standard deviation of the averaged measurements.
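Further: viability of the cells left after supernatant collection, read with Deep Blue dye added for 4 h, as absorbance at 570 nm minus 600 nm.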

In the assay the test system is MDA-MB-231. The assay can be described thus: cell viability relative to vehicle unstimulated control (fraction); higher = more viable cells. As to conditions: pre-treatment time: 18 h then 24 h IFNg/TNF.
`C[C@@H]1CC[C@]2(C(=O)O[C@@H]3O[C@H](CO)[C@@H](O)[C@H](O)[C@H]3O)CC[C@]3(C)C(=CC[C@@H]4[C@@]5(C)CC[C@H](O)[C@@](C)(CO)[C@@H]5CC[C@]43C)[C@@H]2[C@]1(C)O` [Pedunculoside] (compound dose: 10 uM): the cell viability stood at 0.967 ± 0.074. For the compound `C[C@H]1[C@H](C)CC[C@]2(CO)CC[C@]3(C)C(=CC[C@@H]4[C@@]5(C)CC[C@H](O)C(C)(C)[C@@H]5CC[C@]43C)[C@H]12` [Uvaol] (compound dose: 10 uM), the cell viability amounted to 1.03 ± 0.14. In the case of `CC(=O)O[C@@]1(C)C[C@@H](O)[C@]2(O)C=CO[C@@H](O[C@@H]3O[C@H](CO)[C@@H](O)[C@H](O)[C@H]3O)[C@@H]21` [8-O-Acetylharpagide] (compound dose: 10 uM), the cell viability is 0.9 ± 0.067. Under `C[C@@]12CCc3occc3[C@H]1CC[C@@]13C[C@@H](CC[C@H]12)[C@@](O)(CO)C3` [Cafestol] (compound dose: 10 uM) stands 1.03 ± 0.067; under `CC(=O)OCc1cocc2c(C=O)ccc1-2` [Baldrinal] (compound dose: 10 uM), 1.006 ± 0.006. As for `CC(C)=CCC[C@@H](C(=O)O)[C@H]1CC[C@@]2(C)C3=CC[C@H]4C(C)(C)[C@@H](O)CC[C@]4(C)C3=CC[C@]12C` [3-Dehydrotrametenolic acid] (compound dose: 10 uM), the cell viability was determined as 1.01 ± 0.045.

On to `C[C@@H]1O[C@@H](O[C@H]2[C@H](O[C@H]3CC[C@@]4(C)[C@@H](CC[C@]5(C)[C@@H]4CC=C4[C@@H]6CC(C)(C)CC[C@]6(C(=O)O)CC[C@]45C)[C@]3(C)CO)OC[C@H](O[C@@H]3O[C@H](CO)[C@@H](O)[C@H](O)[C@H]3O)[C@@H]2O)[C@H](O)[C@H](O)[C@H]1O` [Pulsatilla saponin D] (compound dose: 10 uM), for which the cell viability was determined as 0.145 ± 0.0044. As for `CC(C)C12CCC(C)(CC1)O2` [1,4-Cineole] (compound dose: 10 uM), the cell viability turned out to be 0.907 ± 0.026. As to `CC(C)=CCCC(C)(OC1OC(CO)C(O)C(O)C1O)C1CCC2(C)C1C(O)CC1C3(C)CC(O)C(OC4OC(CO)C(O)C(O)C4OC4OC(CO)C(O)C(O)C4O)C(C)(C)C3CCC12C` (stereo unspecified) [Gypenoside XLVI] (compound dose: 10 uM), the cell viability is 1.03 ± 0.27.

Take `CC(CC(=O)C[C@@H](C)[C@H]1CC(=O)[C@@]2(C)C3=C(C(=O)[C@@H](O)[C@]12C)[C@@]1(C)CC[C@H](O)C(C)(C)[C@@H]1C[C@@H]3O)C(=O)O` (stereo partly specified) [Ganoderic acid G] (compound dose: 10 uM): the cell viability came to 1.1 ± 0.058. In the case of `CC1(C)CC[C@]2(C(=O)O)CC[C@]3(C)C(=CC[C@@H]4[C@@]5(C)CC[C@H](O[C@@H]6O[C@H](C(=O)O)[C@@H](O)[C@H](O)[C@H]6O)C(C)(C)[C@@H]5CC[C@]43C)[C@@H]2C1` [Calenduloside E] (compound dose: 10 uM) it was 1.07 ± 0.054; in that of `C=CC(C)(O)CCC=C(C)CCC=C(C)C` (mixture of isomers) [Nerolidol] (compound dose: 10 uM), 1.01 ± 0.043. Under `CC12CCC(C1)C(C)(C)C2=O` (single isomer, unassigned; (-)) [(-)-Fenchone] (compound dose: 10 uM) stands 1.121 ± 0.0077; under `C/C=C1/[C@H](O[C@@H]2O[C@H](CO)[C@@H](O)[C@H](O)[C@H]2O)OC=C(C(=O)OC)[C@H]1CC(=O)OCCc1ccc(O)c(O)c1` [Oleuropein] (compound dose: 10 uM), 0.978 ± 0.075. For the compound `CCCCCCCCCC(=O)O[C@@H]1[C@@H](C)[C@@]2(O)[C@@H](C=C(COC(=O)Cc3ccc(O)c(OC)c3)C[C@]3(O)C(=O)C(C)=C[C@@H]23)[C@@H]2C(C)(C)[C@]12OC(=O)CCCCCCCCC` [Phorbol 12,13-didecanoate 20-homovanillate] (compound dose: 10 uM), the cell viability is 1 ± 0.024. In the case of `C/C=C(\C)C(=O)O[C@H]1[C@H](O)[C@]2(COC(C)=O)[C@H](O)C[C@]3(C)C(=CC[C@@H]4[C@@]5(C)CC[C@H](O[C@@H]6O[C@H](C(=O)O)[C@@H](O[C@@H]7O[C@H](CO)[C@@H](O)[C@H](O)[C@H]7O)[C@H](O)[C@H]6O[C@@H]6O[C@H](CO)[C@@H](O)[C@H](O)[C@H]6O)[C@](C)(CO)[C@@H]5CC[C@]43C)[C@@H]2CC1(C)C` [Isoescin IA] (compound dose: 10 uM) it was 1.001 ± 0.0061.
